Laboratory results published in PubChem BioAssay AID1159580 (chemical genetic matrix, 2015).
Hit rate of the full screen: of about 5,500 compounds, about 2,000 (36%) were called active. Another 18% or so got no clear call; they are omitted. Rule as the data show it: active = normalized growth mostly below about 0.91 (no sharp cut-off); inconclusive = no clear call, values can overlap the other calls; inactive = mostly above about 0.92. Some of the results follow.

Test: chemical genetic growth profiling, strain panel (AID 1159580);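 also: tested at 20 µM; growth read once vehicle control cultures reached saturation at 30 °C; 1 = growth at the plate median or of vehicle wells; lower values mean less growth of the strain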
Conditions: growth OD

Measured: normalized growth

CC(C)CCCC(C)[C@H]1CCC2C3CC=C4C[C@@H](O)CC[C@]4(C)C3CC[C@@]21C (some centres undefined)
inactive: S. cerevisiae deletion strains, locus YJR075W, strain HOC1, active compounds read low 1.02 | S. cerevisiae deletion strains, locus YKL009W, strain mrt4, active compounds read low 0.99 | S. cerevisiae deletion strains, locus YKL068W, active compounds read low 1 | S. cerevisiae deletion strains, locus YKL085W, strain MDH1 (second series), active compounds read low 0.999 | S. cerevisiae deletion strains, locus YKL085W, strain MDH1, active compounds read low 0.999 | S. cerevisiae deletion strains, locus YKL160W, strain elf1, active compounds read low 1.01 | S. cerevisiae deletion strains, locus YKL190W, strain CNB1, active compounds read low 1.01 | S. cerevisiae deletion strains, locus YKR001C, strain vps1, active compounds read low 0.985 | S. cerevisiae deletion strains, locus YKR026C, strain gcn3, active compounds read low 0.988 | S. cerevisiae deletion strains, locus YKR091W, strain srl3, active compounds read low 0.981 | S. cerevisiae deletion strains, locus YLL001W, strain dnm1, active compounds read low 1 | S. cerevisiae deletion strains, locus YLL026W, active compounds read low 0.993 | S. cerevisiae deletion strains, locus YLL041C, strain sdh2, active compounds read low 0.968 | S. cerevisiae deletion strains, locus YLR027C, strain aat2, active compounds read low 0.981 | S. cerevisiae deletion strains, locus YLR039C, strain RIC1, active compounds read low 1.02 | S. cerevisiae deletion strains, locus YLR058C, strain SHM2, active compounds read low 1.01 | S. cerevisiae deletion strains, locus YLR102C, strain apc9, active compounds read low 0.995 | S. cerevisiae deletion strains, locus YLR113W, strain HOG1, active compounds read low 1.04 | S. cerevisiae deletion strains, locus YLR221C, strain rsa3, active compounds read low 1.08 | S. cerevisiae deletion strains, locus YLR258W, strain gsy2, active compounds read low 1 | S. cerevisiae deletion strains, locus YLR262C, strain YPT6 (second series), active compounds read low 0.987 | S. cerevisiae deletion strains, locus YLR262C, strain YPT6, active compounds read low 1.02 | S. cerevisiae deletion strains, locus YLR268W, strain sec22, active compounds read low 0.963 | S. cerevisiae deletion strains, locus YLR320W, strain mms22, active compounds read low 1.01 | S. cerevisiae deletion strains, locus YLR330W, strain CHS5, active compounds read low 1.02 | S. cerevisiae deletion strains, locus YLR342W, strain FKS1 (second series), active compounds read low 1.02 | S. cerevisiae deletion strains, locus YLR342W, strain FKS1, active compounds read low 0.968 | S. cerevisiae deletion strains, locus YLR357W, strain rsc2, active compounds read low 0.983 | S. cerevisiae deletion strains, locus YLR370C, strain arc18, active compounds read low 0.974 | S. cerevisiae deletion strains, locus YLR371W, strain rom2, active compounds read low 0.988 | S. cerevisiae deletion strains, locus YLR384C, strain iki3, active compounds read low 0.97 | S. cerevisiae deletion strains, locus YLR418C, strain cdc73, active compounds read low 1 | S. cerevisiae deletion strains, locus YML016C, strain PPZ1, active compounds read low 1.01 | S. cerevisiae deletion strains, locus YML032C, strain rad52, active compounds read low 1 | S. cerevisiae deletion strains, locus YML120C, strain ndi1, active compounds read low 0.975 | S. cerevisiae deletion strains, locus YML124C, strain tub3, active compounds read low 0.999 | S. cerevisiae deletion strains, locus YMR058W, strain fet3, active compounds read low 0.972 | S. cerevisiae deletion strains, locus YMR078C, strain ctf18, active compounds read low 0.999 | S. cerevisiae deletion strains, locus YMR125W, strain sto1, active compounds read low 0.94 | S. cerevisiae deletion strains, locus YMR129W, active compounds read low 0.975 | S. cerevisiae deletion strains, locus YMR205C, strain PFK2, active compounds read low 1 | S. cerevisiae deletion strains, locus YMR223W, strain ubp8, active compounds read low 1.02 | S. cerevisiae deletion strains, locus YMR231W, strain pep5, active compounds read low 0.967 | S. cerevisiae deletion strains, locus YMR263W, strain SAP30, active compounds read low 1.02 | S. cerevisiae deletion strains, locus YMR307W, strain GAS1, active compounds read low 1.04 | S. cerevisiae deletion strains, locus YNL067W, strain RPL9B, active compounds read low 1 | S. cerevisiae deletion strains, locus YNL071W, strain lat1, active compounds read low 0.966 | S. cerevisiae deletion strains, locus YNL183C, strain NPR1, active compounds read low 0.962 | S. cerevisiae deletion strains, locus YNL209W, strain ssb2, active compounds read low 0.98 | S. cerevisiae deletion strains, locus YNL233W, strain BNI4, active compounds read low 1.02 | S. cerevisiae deletion strains, locus YNL248C, strain rpa49, active compounds read low 0.963 | S. cerevisiae deletion strains, locus YNL250W, strain rad50, active compounds read low 1.02 | S. cerevisiae deletion strains, locus YNL271C, strain bni1, active compounds read low 0.994 | S. cerevisiae deletion strains, locus YNL298W, strain CLA4, active compounds read low 0.995 | S. cerevisiae deletion strains, locus YNL307C, strain MCK1, active compounds read low 0.987 | S. cerevisiae deletion strains, locus YNL322C, strain KRE1 (second series), active compounds read low 0.964 | S. cerevisiae deletion strains, locus YNL322C, strain KRE1, active compounds read low 1.01 | S. cerevisiae deletion strains, locus YNR049C, strain mso1, active compounds read low 0.981 | S. cerevisiae deletion strains, locus YNR052C, strain pop2, active compounds read low 0.99 | S. cerevisiae deletion strains, locus YOL012C, strain htz1 0.694 | S. cerevisiae deletion strains, locus YOL147C, strain pex11, active compounds read low 0.99 | S. cerevisiae deletion strains, locus YOR001W, strain rrp6, active compounds read low 0.99 | S. cerevisiae deletion strains, locus YOR061W, strain CKA2, active compounds read low 1.01 | S. cerevisiae deletion strains, locus YOR069W, strain VPS5, active compounds read low 1.01 | S. cerevisiae deletion strains, locus YOR070C, strain gyp1, active compounds read low 1.07 | S. cerevisiae deletion strains, locus YOR080W, strain dia2, active compounds read low 0.991 | S. cerevisiae deletion strains, locus YOR083W, strain WHI5, active compounds read low 1.03 | S. cerevisiae deletion strains, locus YOR106W, strain vam3, active compounds read low 0.988 | S. cerevisiae deletion strains, locus YOR136W, strain idh2, active compounds read low 0.99 | S. cerevisiae deletion strains, locus YOR144C, strain elg1, active compounds read low 0.986 | S. cerevisiae deletion strains, locus YOR184W, strain ser1, active compounds read low 0.984 | S. cerevisiae deletion strains, locus YOR231W, strain MKK1, active compounds read low 1.03 | S. cerevisiae deletion strains, locus YOR265W, strain rbl2, active compounds read low 0.989 | S. cerevisiae deletion strains, locus YOR270C, strain vph1, active compounds read low 0.901 | S. cerevisiae deletion strains, locus YOR290C, strain snf2, active compounds read low 0.987 | S. cerevisiae deletion strains, locus YOR316C, strain cot1, active compounds read low 0.987 | S. cerevisiae deletion strains, locus YPL051W, strain arl3, active compounds read low 1.03 | S. cerevisiae deletion strains, locus YPL055C, strain LGE1, active compounds read low 1.03 | S. cerevisiae deletion strains, locus YPL078C, strain atp4, active compounds read low 0.98 | S. cerevisiae deletion strains, locus YPL106C, strain sse1, active compounds read low 0.999 | S. cerevisiae deletion strains, locus YPL240C, strain hsp82, active compounds read low 0.985 | S. cerevisiae deletion strains, locus YPL241C, strain CIN2, active compounds read low 1.01 | S. cerevisiae deletion strains, locus YPL256C, strain CLN2, active compounds read low 1.01 | S. cerevisiae deletion strains, locus YPR119W, strain clb2, active compounds read low 0.992 | S. cerevisiae deletion strains, locus YPR141C, strain kar3, active compounds read low 0.995 | S. cerevisiae deletion strains, locus YPR163C, strain tif3, active compounds read low 0.988 | S. cerevisiae deletion strains, locus YPR167C, strain met16, active compounds read low 0.995 | S. cerevisiae deletion strains, strain wtn01, active compounds read low 0.972 | S. cerevisiae strains, strain wild type, active compounds read low 1
